{"source": "PubChem BioAssay AID686954", "about": "(Sanford-Burnham Center for Chemical Genomics, 2013)", "note": "Out of some 30,000 compounds screened, about 240 (0.8%) were called active. The entries come from a sample that favours actives as a whole. Values without a mark were called inactive.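 How the source made its calls: active means at 10 µM dose, at least 30% inhibition, measured as corrected fluorescence normalized to stimulator and neutral control wells; inactive means the rest.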", "data": [{"target": "Protein artemis (Homo sapiens) (UniProt Q96SD1)", "sequence (Q96SD1 whole entry, looked up)": "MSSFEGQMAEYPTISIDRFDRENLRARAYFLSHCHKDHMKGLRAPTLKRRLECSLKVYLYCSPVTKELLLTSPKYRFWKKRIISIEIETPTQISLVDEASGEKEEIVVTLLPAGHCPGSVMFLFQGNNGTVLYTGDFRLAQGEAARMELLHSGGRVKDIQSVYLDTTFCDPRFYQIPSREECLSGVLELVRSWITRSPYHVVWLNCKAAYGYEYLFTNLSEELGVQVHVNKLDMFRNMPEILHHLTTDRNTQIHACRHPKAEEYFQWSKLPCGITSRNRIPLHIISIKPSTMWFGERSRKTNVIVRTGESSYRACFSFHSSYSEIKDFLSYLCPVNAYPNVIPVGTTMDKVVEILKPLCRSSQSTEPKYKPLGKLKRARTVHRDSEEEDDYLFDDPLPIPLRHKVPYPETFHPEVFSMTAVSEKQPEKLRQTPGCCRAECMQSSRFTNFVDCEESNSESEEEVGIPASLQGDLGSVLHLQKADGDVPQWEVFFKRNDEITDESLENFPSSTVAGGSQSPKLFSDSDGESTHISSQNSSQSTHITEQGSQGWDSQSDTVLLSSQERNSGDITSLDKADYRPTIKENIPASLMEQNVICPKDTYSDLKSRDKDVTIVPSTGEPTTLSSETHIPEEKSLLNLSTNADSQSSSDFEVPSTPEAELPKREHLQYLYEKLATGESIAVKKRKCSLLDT", "test": "Artemis endonuclease inhibitors, primary screen, biochemical, fluorescence intensity, FAM/BHQ-1 hairpin substrate (AID 686954)", "conditions": "recombinant Artemis, quenched FAM hairpin cleavage fluorescence; at 10 µM; stronger effect = higher value", "values": [{"compound": "O=C(Cc1ccc(S(=O)(=O)N2CCCC2)s1)NC1CCCCCC1", "inhibition": "0.64%"}, {"compound": "CCC(=O)NNc1cc(=O)c2c(=O)n(C)c(=O)n(C)c2[nH]1", "inhibition": "0.17%"}, {"compound": "CCC(C)NC(=O)c1cc(Cl)ccc1OC", "note": "(stereo unspecified)", "inhibition": "1.25%"}, {"compound": "CC(C)(C)NS(=O)(=O)CC12CCC(CC1=O)C2(C)C", "note": "(stereo unspecified)", "inhibition": "-3.02%"}, {"compound": "O=C(Oc1cccnc1)c1cc2ccccc2oc1=O", "inhibition": "4.63%"}, {"compound": "CCC1(CC)NC(=O)N(CC(=O)OCC(=O)Nc2ccc(C(F)(F)F)cc2)C1=O", "inhibition": "8.68%"}, {"compound": "CCCc1nc2sc3c(c2c(=O)n1NC(=O)CCCl)CCCC3", "inhibition": "-7.23%"}, {"compound": "Cc1ccc(C2NC(=S)NC3=C2N2CCC3CC2)cc1", "note": "(stereo unspecified)", "inhibition": "-3.09%"}, {"compound": "Cc1cccc(C(=O)N2CCCN(C(=O)c3cccc(C)c3)CC2)c1", "inhibition": "4.29%"}, {"compound": "CC(C)Oc1ccc(C(=O)NC(C)(C)CO)cc1", "inhibition": "1.84%"}, {"compound": "COC(=O)c1sccc1-n1cccc1C(=O)C(=O)N1CCCCC1", "inhibition": "-4.39%"}, {"compound": "CSc1ccc(C#N)cc1NC(=O)c1ccc(Cl)cc1", "inhibition": "-3.87%"}, {"compound": "N=c1c2c3c(sc2nc2n1CCCCC2)CCCC3", "inhibition": "-6.19%"}, {"compound": "CC(C)OC(=O)c1cc(NC(=O)C2C3CCC(O3)C2C(=O)O)cc(C(=O)OC(C)C)c1", "note": "(stereo unspecified)", "inhibition": "-5.25%"}, {"compound": "Cc1cc(=O)n2c3c(cccc13)CCC2", "inhibition": "-4.67%"}, {"compound": "O=C(O)C1CCN1C1CCCCC1", "note": "(stereo unspecified)", "inhibition": "0.02%"}, {"compound": "CCN1CCN(C(=O)C2(NC(=O)Nc3cccc(F)c3)CCCCC2)CC1", "inhibition": "-5.76%"}, {"compound": "CN(C)CCNC(=O)Nc1cccc(Cl)c1Cl", "inhibition": "-0.2%"}, {"compound": "CSC1=N/C(=C\\C=C\\c2cccs2)C(=O)S1", "inhibition": "4.46%"}, {"compound": "CCOC(=O)C1CCc2nc3ccccc3c(=O)n21", "note": "(stereo unspecified)", "inhibition": "-9.86%"}, {"compound": "O=C(Nc1nnc(SCc2ccccc2)s1)c1ccco1", "inhibition": "12.4%"}, {"compound": "COc1ccc(/C(O)=C2/C(=O)C(=O)N(CC3CCCO3)C2c2ccc(OC)c(OC)c2)cc1", "note": "(stereo unspecified)", "inhibition": "-5.65%"}, {"compound": "O=C(N/N=C/c1ccc(O)c(O)c1)C1c2ccccc2Oc2ccccc21", "inhibition": "30.2% (active)"}, {"compound": "O=C(NC1CCC(O)CC1)c1ccc(S(=O)(=O)NCc2ccco2)cc1", "note": "(stereo unspecified)", "inhibition": "-0.49%"}, {"compound": "CCN(CC)c1nc(-c2ccccc2)cc(C(F)(F)F)c1C#N", "inhibition": "-3.86%"}, {"compound": "CCOCC(=O)Nc1cc(OC)c(Cl)cc1OC", "inhibition": "-5.52%"}, {"compound": "NC(=O)COc1ccc(/C=N/NC(=O)C2CCCN2S(=O)(=O)c2ccc(Cl)cc2)cc1", "note": "(stereo unspecified)", "inhibition": "0.47%"}, {"compound": "COc1ccc(OC)c(Nc2nc(-c3ccc(O)c(O)c3)cs2)c1", "inhibition": "42.1% (active)"}, {"compound": "CC(=O)N/C(=C/c1ccc(Cl)cc1)C(=O)NCCc1c[nH]c2ccccc12", "inhibition": "-1.86%"}, {"compound": "CCOC(=O)c1cnc(-c2ccccc2)nc1Oc1ccc(C)cc1", "inhibition": "7.75%"}, {"compound": "CCOC(=O)C(=O)Nc1nc(-c2ccccc2)c(CC)s1", "inhibition": "2.06%"}, {"compound": "CC1(C)CCCC2=C1CC1C(=O)N(c3ccccc3)C(=O)C1C2", "note": "(stereo unspecified)", "inhibition": "-1.84%"}, {"compound": "CCOc1cccc(C(=O)Nc2cnn(Cc3ccccc3)c2)c1", "inhibition": "0.76%"}, {"compound": "O=C(COc1cc(Cl)c(Cl)cc1Cl)NC(=O)NC1CCCC1", "inhibition": "5.4%"}, {"compound": "Cc1ccccc1OC(=O)Cn1c(C(F)(F)F)nc2ccccc21", "inhibition": "1.38%"}, {"compound": "Cc1cccc(NC(=S)Nc2ccc(Br)cc2)c1", "inhibition": "-9.18%"}, {"compound": "Cc1ccc2nc(SC(C)C(=O)NCc3ccco3)[nH]c2c1", "note": "(stereo unspecified)", "inhibition": "4.88%"}, {"compound": "O=C(O)C1CC=CCC1C(=O)Nc1ccccc1C(=O)N1CCN(c2ccccc2)CC1", "note": "(stereo unspecified)", "inhibition": "11.9%"}, {"compound": "O=C(/C=C/c1cc2c(cc1Br)OCO2)NCc1ccc(Cl)cc1", "inhibition": "-4.49%"}, {"compound": "Nc1c(-c2ccc(F)cc2)cnn1C1CCS(=O)(=O)C1", "note": "(stereo unspecified)", "inhibition": "-12.3%"}, {"compound": "CNS(=O)(=O)c1cnccc1N1CCN(c2cccc(C)c2)CC1", "inhibition": "2.37%"}, {"compound": "CCCc1ccc(OCc2ccc(C(=O)N/N=C/c3cccc([N+](=O)[O-])c3)o2)c(OC)c1", "inhibition": "-9.45%"}, {"compound": "CCN(Cc1ccncc1)C(=O)c1cccc(S(=O)(=O)N2CCOCC2)c1", "inhibition": "-1.99%"}, {"compound": "COc1ccccc1NS(=O)(=O)N(C)C", "inhibition": "4.92%"}, {"compound": "CCOC(=O)C1=C(CNC2CCCCC2)NC(=O)NC1c1cc(C)ccc1C", "note": "(stereo unspecified)", "inhibition": "-5.92%"}, {"compound": "Cc1cccc(N2CCN(C(c3ccccc3)c3nnnn3CC3CCCO3)CC2)c1C", "note": "(stereo unspecified)", "inhibition": "1.54%"}, {"compound": "O=c1c2ccccc2nc2n1C(CSc1ccc(Cl)cc1)CN2", "note": "(stereo unspecified)", "inhibition": "3.79%"}, {"compound": "O=C(NN1C(=O)C2C3C=CC(C4CC34)C2C1=O)c1ccc(Cl)cc1", "note": "(stereo unspecified)", "inhibition": "-4.12%"}, {"compound": "CCOC(=O)C1=NNC2(c3ccc(Cl)cc3)C(=O)N(c3cc(C)cc(C)c3)C(=O)C12", "note": "(stereo unspecified)", "inhibition": "1.03%"}, {"compound": "CC(=O)Oc1ccc(NC(=O)CCC2CCCCC2)c(C(=O)O)c1", "inhibition": "-1.44%"}, {"compound": "Cc1ccc(NC(=S)NC(=O)c2ccc(-c3ccccc3)cc2)c(C)c1", "inhibition": "8.05%"}, {"compound": "CSc1nc(C)cc(SC(C(C)=O)C(=O)Nc2ccccc2)n1", "note": "(stereo unspecified)", "inhibition": "-3.91%"}, {"compound": "COC(=O)C1=C(Nc2ccc(OC)cc2)C=C(C)C(C(=O)OC)C1c1ccc(C)cc1", "note": "(stereo unspecified)", "inhibition": "-2.07%"}, {"compound": "CC(=O)NNc1cc(=O)c2c(=O)n(C)c(=O)n(C)c2[nH]1", "inhibition": "1.01%"}, {"compound": "CS(=O)(=O)n1nc(-c2ccccc2)nc1NCc1ccco1", "inhibition": "-21.9%"}, {"compound": "COCc1cc(C)nc2sc(C(=O)NC3CCCCC3)c(N)c12", "inhibition": "-2.12%"}, {"compound": "Cc1c(NC(=O)c2cc(-c3ccc(Cl)s3)nc3ccccc23)c(=O)n(-c2ccccc2)n1C", "inhibition": "11.2%"}, {"compound": "Cn1c(CO)cnc1SCc1ccccc1", "inhibition": "-0.47%"}, {"compound": "O=C(N/N=C\\c1ccc(-c2ccc(Cl)c(Cl)c2)o1)C(=O)N1CCCC1", "inhibition": "10.4%"}, {"compound": "O=S(=O)(c1cccc2nonc12)N1CCN(c2cccc(Cl)c2)CC1", "inhibition": "-9.46%"}, {"compound": "CC(=O)N1Cc2ccccc2CC1C(=O)O", "note": "(stereo unspecified)", "inhibition": "-0.69%"}, {"compound": "COc1ccc(-c2cc(C(=O)n3cnc4ccccc43)c3ccccc3n2)cc1", "inhibition": "0.93%"}, {"compound": "O=C(/C=C/Nc1ccccc1OC(F)(F)F)C(F)(F)F", "inhibition": "-11.1%"}, {"compound": "O=C(N/N=C/c1ccsc1)c1cc(O)cc(O)c1", "inhibition": "10.2%"}, {"compound": "COc1cccc(/C=N\\Nc2nncc(-c3ccccc3)n2)c1", "inhibition": "2.99%"}, {"compound": "Cc1nn(Cc2ccccc2Cl)c(C)c1NC(=O)Cn1nc([N+](=O)[O-])c(Cl)c1C", "inhibition": "1.31%"}, {"compound": "CCCC1(C(=O)OCC)NC(c2ccc(N(C)C)cc2)C2C(=O)N(c3ccc4c(c3)OCCO4)C(=O)C21", "note": "(stereo unspecified)", "inhibition": "-2.24%"}, {"compound": "Cc1cccc(-n2cnc(C(=O)Nc3cccnc3)c2)n1", "inhibition": "9.43%"}, {"compound": "CC(=O)c1ccc(Cc2ncc(C(F)(F)F)cc2Cl)s1", "inhibition": "-6.84%"}, {"compound": "COc1ccc(C(=O)Nc2ccccc2C(=O)N/N=C/c2ccc(O)c(OC)c2)cc1", "inhibition": "3.38%"}, {"compound": "Clc1cccc(-c2nc3nc4ccccc4nc3n2Cc2ccco2)c1", "inhibition": "27%"}, {"compound": "COc1cc(CNCc2cccs2)cc(Br)c1OC", "inhibition": "-2.14%"}, {"compound": "COC(=O)C(C(=O)Nc1cccc(C)n1)C1CCCCCC1", "note": "(stereo unspecified)", "inhibition": "-2.41%"}, {"compound": "Cc1cc(-c2ccccc2)n2nc(C)c(-c3ccccc3)c2n1", "inhibition": "-3.76%"}, {"compound": "CCCCOC(=O)Nc1sc2nc(C)cc(C)c2c1-n1cccc1", "inhibition": "6.76%"}, {"compound": "Cc1cc(N2C(=O)C(=O)/C(=C(/O)c3ccc(Cl)cc3)C2c2cccc(Br)c2)no1", "note": "(stereo unspecified)", "inhibition": "40% (active)"}, {"compound": "Cc1cccc(CSc2nnc(NC(=O)CSc3nnc(C)s3)s2)c1", "inhibition": "4.19%"}, {"compound": "Cc1ccc(C(=O)Nc2c(C#N)c(C)c(C)n2Cc2ccccc2)cc1", "inhibition": "-5.83%"}, {"compound": "COc1ccc(-c2n[nH]c(C)c2-c2ccc(OC)c(OC)c2)c(O)c1", "inhibition": "-3.87%"}, {"compound": "CCN(CC)CCN1C(=O)C(=O)/C(=C(/O)c2ccccc2)C1c1ccccc1F", "note": "(stereo unspecified)", "inhibition": "3.66%"}, {"compound": "CC(C)(C)Cc1nnc(NC(=O)c2cc(-c3ccccc3)nc3ccccc23)s1", "inhibition": "13.6%"}, {"compound": "CCCCOC(=O)Cn1c(=O)n(CC(=O)OCCCC)c2cc(C)ccc21", "inhibition": "6.83%"}, {"compound": "CCC(C)NC(=O)c1ccccc1NC(=O)c1ccccc1N(C)S(C)(=O)=O", "note": "(stereo unspecified)", "inhibition": "-0.77%"}, {"compound": "Cc1ccc(NC(=O)Nc2ccc3oc(C)nc3c2)cc1", "inhibition": "4.51%"}, {"compound": "Cc1ccc(/C=N/NC(=O)C(NC(=O)c2ccccc2)c2n[nH]c(=O)c3ccccc23)cc1", "note": "(stereo unspecified)", "inhibition": "10.5%"}, {"compound": "CCCn1c(C)cc(C(=O)COC(=O)c2c(C)nn(-c3ccccc3)c2C)c1C", "inhibition": "10.5%"}, {"compound": "COCCn1c(C)cc(C(=O)CSc2ncnc3sc4c(c23)CCC4)c1C", "inhibition": "-1.83%"}, {"compound": "COCCCNCC(=O)Nc1sc(C)c(C)c1C(=O)OC", "inhibition": "8.99%"}, {"compound": "C/C(=N\\NC(=O)c1ccccc1C)c1ccc(N2CCOCC2)cc1", "inhibition": "0.87%"}, {"compound": "Cc1cc(C)n2nc(C(=O)NC(C)(C)C)nc2n1", "inhibition": "-8.47%"}, {"compound": "COc1ccc(-c2c(C(C)=O)c(C)nc3sc4c(=O)n(-c5ccc(C)cc5)nnc4c23)cc1", "inhibition": "11.3%"}, {"compound": "C=CCn1c(N)cc(=O)nc1SCC(=O)Nc1cccc2ccccc12", "inhibition": "-2.38%"}, {"compound": "Cc1cccc(N2CCN(C(c3ccc(N(C)C)cc3)c3nnnn3C(C)(C)C)CC2)c1C", "note": "(stereo unspecified)", "inhibition": "4.46%"}, {"compound": "Cc1nnc(SCc2nc3ccccc3nc2C)s1", "inhibition": "-10.2%"}, {"compound": "O=c1c2ccccc2nc2n1C(CSCc1ccccc1)CS2", "note": "(stereo unspecified)", "inhibition": "2.82%"}, {"compound": "CC(C)C(c1nnnn1CCc1ccccc1)N1CCN(C(=O)c2ccco2)CC1", "note": "(stereo unspecified)", "inhibition": "-0.73%"}]}]}
